IL1B secr inh: inflammasome signaling inhibition, IL-1 beta readout | AID 743279 | 4.7% of 360,000 active | activity change, % at 57.5 µM | THP-1 LPS/ATP IL-1B secretion, AlphaLISA, 16 h; hits give low values; in the data active = activity change below about -50%; inconclusive = mostly about -30% to -49%; also: % is scaled to controls: 0 for no effect and ±100 for the full control effect
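THP-1 cells pretreated 1 hr with compounds (up to 57.5 uM final), then stimulated with LPS (250 ng/mL final) plus ATP (1.25 mM final); secreted IL-1B measured by AlphaLISA after 16 hr, decreased signal indicating inhibition.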
ATXN viability: viability counter-screen for ATXN expression inhibitors | S2 cells (HEK-293 line with an ATXN2-luciferase reporter) viability, CellTiter-Fluor protease fluorescence, 24 h | Potency, µM (highest dose often 56.7 µM), actives largely listed as cytotoxic | 0.49% of 400,000 active; also: potency is read from the fitted curve at half-maximal effect; nearly all actives have a fitted effect of over 40% in size
ATXN2 expr inh: reduces ATXN2 reporter expression in HEK-293 cells; AID 1745845; Potency, µM (doses to about 57 µM), for inactives: at the top dose activity change, negative = inhibition, most hits filed as inhibitors; 0.72% of 360,000 active; HEK-293 ATXN2-luciferase reporter, luminescence, 24 h; also: potency is read from the fitted curve at half-maximal effect; % is scaled to controls: 0 for no effect and ±100 for the full control effect; nearly all actives have a fitted effect of over 55% in size
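qHTS (up to 57 uM final) was run with 24 h compound exposure of reporter cells at 37 °C. Each well was multiplexed: SteadyGlo luminescence measured ATXN2-luciferase expression after a fluorogenic Gly-Phe-AFC viability readout (25 uM final).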
a7 integrin act: integrin-mediated muscular dystrophy alleviation activation; alpha7betagal myoblasts, beta-gal FDG fluorescence, 48 h; Potency, µM (highest dose often 38.3 µM), for inactives: at the highest dose activation, usual class: activators; 0.064% of 350,000 active; AID 624291;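 also: potency is read from the fitted curve at half-maximal effect; 100% = response of the positive control SU9516; nearly all actives have a fitted effect of over 60% in size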
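alpha7betagal+/- myoblasts (passage 13, 250/well) treated 48 h at 37C with compounds at 1:260 dilution of DMSO stock. Lysed, then beta-galactosidase activity read as FDG fluorescence (ex 480/em 540) after 30 min, with pre-read for autofluorescence.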
DRD3 agonist: agonists of human D3 dopamine receptor. P35462. D3R DiscoveRx beta-arrestin cells, luminescence, 90 min. max activation, %. 0.58% of 410,000 active; in the data active = max activation above about 30%; also: 0% is about no effect
Target sequence (P35462 whole entry, looked up): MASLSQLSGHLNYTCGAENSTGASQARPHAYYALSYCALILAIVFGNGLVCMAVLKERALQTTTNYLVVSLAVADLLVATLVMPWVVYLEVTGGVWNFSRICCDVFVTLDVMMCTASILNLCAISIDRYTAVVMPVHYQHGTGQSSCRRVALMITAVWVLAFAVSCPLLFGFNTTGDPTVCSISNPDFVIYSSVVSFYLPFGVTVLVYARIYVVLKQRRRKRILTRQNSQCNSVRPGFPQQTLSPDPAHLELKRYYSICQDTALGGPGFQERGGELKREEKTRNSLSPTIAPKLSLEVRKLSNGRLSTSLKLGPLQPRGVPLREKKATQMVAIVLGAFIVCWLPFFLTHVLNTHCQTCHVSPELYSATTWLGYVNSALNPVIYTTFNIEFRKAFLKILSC
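Agonist-mode cell screen: cells plated at 1500/well and incubated overnight at 37 °C, then exposed to library compounds for 90 min at 37 °C. Detection reagent was added for 30–60 min at room temperature, and luminescence was read.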
D3 antag: blocks the human D3 dopamine receptor; D3R cells, DiscoveRx beta-arrestin luminescence, antagonist mode; hits give low values; 2.5% of 360,000 active; AID 652054; max response, negative = inhibition, %; in the data active = max response below about -50%; inconclusive = no clear call, values can overlap the other calls; also: % is scaled to controls: 0 for no effect and ±100 for the full control effect
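Cells plated overnight at 1500 cells/well, then exposed to library compounds with dopamine controls for 90 minutes at 37 degrees C. DiscoveRx reagent added for 30–60 minutes at room temperature; luminescence read, quantitative HTS format.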
Numbers without * were called inactive; [ ] = dose if it differs, or a comment. In the library only some 7% were active in any assay of this set; here they are far more common. Unless noted, calls follow the shape of the dose curve; as a rule, active = well fitted curve in the direction sought with a large enough effect; inconclusive = small, poorly fitted or top-dose-only effect, or another doubt; inactive = no such curve, though single readings can be large; an effect the other way counts as inactive or inconclusive.

For O=C(COC(=O)Cc1ccccc1F)Nc1cc(S(=O)(=O)N2CCOCC2)ccc1N1CCCC1 the results were IL1B secr inh 0, ATXN viability 1µM*, ATXN2 expr inh 3%, a7 integrin act 1%, DRD3 agonist -2 and D3 antag 1.
CCOC(=O)c1ccc(NC(=O)c2nc[nH]c2C(=O)N[C@H](C)c2ccccc2)cc1 was read as IL1B secr inh -9, ATXN viability inconclusive, ATXN2 expr inh 32µM*, a7 integrin act -46%, DRD3 agonist -11 and D3 antag 46.
CN(C)CCNC(=O)c1sc2nc(-c3ccccc3)cc(C(F)(F)F)c2c1N was read as IL1B secr inh -99*, ATXN viability inactive, ATXN2 expr inh inconclusive, a7 integrin act -3%, DRD3 agonist -18 and D3 antag 16.
COc1ccccc1CN(C)C(=O)C(NC(=O)Cc1cccc2ccccc12)C(C)C (stereo not drawn) was read as IL1B secr inh -62*, ATXN viability inactive, ATXN2 expr inh -2%, a7 integrin act -20%, DRD3 agonist -2 and D3 antag 10.
Screening COc1cccc(-c2cc(C(=O)Nc3ccc(N(C)C(C)=O)cc3)c3cc(Br)ccc3n2)c1 returned IL1B secr inh -1, ATXN viability inactive, a7 integrin act -20%, DRD3 agonist 9 and D3 antag 0.
For CCOC(=O)C1(C)CCCCCN1C(=O)c1ccc(OC)c(C(F)(F)F)c1 (stereo not drawn) the results were IL1B secr inh -6, ATXN viability inconclusive, ATXN2 expr inh 1%, DRD3 agonist 3 and D3 antag 35.
CC(C)c1ccc(S(=O)(=O)c2cnc(=S)[nH]c2N)cc1 was read as IL1B secr inh 6, ATXN viability inactive, ATXN2 expr inh -2%, a7 integrin act -13%, DRD3 agonist -7 and D3 antag -59*.
`c1ccc(N2CCN(Cc3ccnc4ccccc34)CC2)cc1` gave IL1B secr inh -24, ATXN viability inconclusive, ATXN2 expr inh -4%, a7 integrin act -43%, DRD3 agonist -24 and D3 antag 20.
For Cc1ccc(OCC(O)Cn2c(=N)n(CCN3CCOCC3)c3ccccc32)cc1 (stereo not drawn) the results were IL1B secr inh inconclusive, ATXN viability inconclusive, ATXN2 expr inh -11%, a7 integrin act -40%, DRD3 agonist 3 and D3 antag -2.
For COc1ccc(N(C(=O)c2snc(C(N)=O)c2N)C(C(=O)NCc2ccc(F)cc2)c2ccc(O)cc2)cc1 (stereo not drawn) the results were IL1B secr inh -88*, ATXN viability inactive, ATXN2 expr inh inconclusive, a7 integrin act 0%, DRD3 agonist -1 and D3 antag 5.
Screening CCN(CC)CCCNC(=S)Nc1ccc(Br)cc1 returned IL1B secr inh -1, ATXN viability inactive, ATXN2 expr inh -7%[11.3 µM], a7 integrin act -28%, DRD3 agonist -11 and D3 antag -19.
`Cc1cccc(CC(=O)Nc2ccc(C(=O)N3CCOCC3)cc2)c1` gave IL1B secr inh -7, ATXN viability inconclusive, ATXN2 expr inh 5%, a7 integrin act -25%, DRD3 agonist 2 and D3 antag inconclusive.
For Cc1ccc2nc(-c3ccc(SCC(=O)Nc4nc(C)cs4)nc3)[nH]c2c1 the results were IL1B secr inh 9, ATXN viability inactive, ATXN2 expr inh 2%, a7 integrin act 18%, DRD3 agonist -3 and D3 antag -6.
Screening COC(=O)c1cc(=O)nc2sc3ccccc3n12 returned IL1B secr inh 35, ATXN viability inactive, ATXN2 expr inh 3%, a7 integrin act 14%, DRD3 agonist 0 and D3 antag -51*.
Screening CCCCNc1nc(Nc2ccc(C)c(Cl)c2)c2cnn(C)c2n1 returned IL1B secr inh -66*, ATXN viability inactive, ATXN2 expr inh -25%, a7 integrin act -71%, DRD3 agonist 0 and D3 antag 20.
Nn1c(SCC(=O)Nc2ccc3c(c2)OCCO3)nncc1=O was read as IL1B secr inh inconclusive, ATXN viability inactive, ATXN2 expr inh 18%, a7 integrin act 0%, DRD3 agonist -2 and D3 antag -7.

Screening data (PubChem)
